Measured values from PubChem BioAssay AID1159580 (chemical genetic matrix, 2015).
The whole screen tested about 5,500 compounds, of which about 2,000 (36%) were called active. About 18% were inconclusive and are not listed. No stated cut-off is given here; in the data, active means normalized growth mostly below about 0.91 (no sharp cut-off); inconclusive means no clear call, values can overlap the other calls; inactive means mostly above about 0.92. This is one part of the list.

Test: chemical genetic growth profiling, strain panel (AID 1159580);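 further: tested at 20 µM; growth read once vehicle control cultures reached saturation at 30 °C; 1 = growth at the plate median or of vehicle wells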
Settings: S. cerevisiae deletion strains, growth OD
[1] = locus YAL040C, strain CLN3, stronger effect = lower value
[2] = locus YCL061C, strain MRC1 (second series), stronger effect = lower value
[3] = locus YDR150W, strain NUM1, stronger effect = lower value
[4] = locus YDR363W, strain ESC2, stronger effect = lower value
[5] = locus YER002W, strain NOP16, stronger effect = lower value
[6] = locus YNL175C, strain NOP13, stronger effect = lower value
[7] = locus YNL197C, strain WHI3, stronger effect = lower value
[8] = locus YNL224C, strain SQS1, stronger effect = lower value
[9] = locus YOR083W, strain WHI5 (second series), stronger effect = lower value

Measured: normalized growth

S=c1[nH]nc(Nc2ccc(I)cc2)s1
inactive: locus YDL101C, strain DUN1, stronger effect = lower value 0.917 | locus YDL132W, strain cdc53, stronger effect = lower value 0.904 | locus YDL214C, strain PRR2, stronger effect = lower value 0.722 | locus YDR054C, strain cdc34, stronger effect = lower value 0.912 | locus YFR019W, strain FAB1, stronger effect = lower value 0.813 | locus YGR052W, strain FMP48, stronger effect = lower value 0.744 | locus YHR082C, strain KSP1, stronger effect = lower value 0.653 | locus YHR205W, strain SCH9, stronger effect = lower value 0.821 | locus YJL128C, strain PBS2, stronger effect = lower value 0.882 | locus YKL048C, strain ELM1, stronger effect = lower value 0.857 | locus YKL067W, strain YNK1, stronger effect = lower value 0.746 | locus YKL101W, strain HSL1, stronger effect = lower value 0.77 | locus YLR133W, strain CKI1, stronger effect = lower value 0.745 | locus YNL307C, strain MCK1 (second series), stronger effect = lower value 0.701 | locus YOR061W, strain CKA2, stronger effect = lower value 0.755 | locus YPR106W, strain ISR1, stronger effect = lower value 0.894 | locus YPR111W, strain DBF20, stronger effect = lower value 0.911 | strain NNK1, stronger effect = lower value 0.893
active: locus YAR019C, strain CDC15, stronger effect = lower value 0.839 | locus YBL105C, strain PKC1, stronger effect = lower value 0.874 | locus YBR135W, strain CKS1, stronger effect = lower value 0.881 | locus YBR136W, strain MEC1, stronger effect = lower value 0.871 | locus YBR160W, strain CDC28, stronger effect = lower value 0.885 | locus YDL017W, strain CDC7, stronger effect = lower value 0.873 | locus YDL028C, strain MPS1, stronger effect = lower value 0.873 | locus YDL108W, strain KIN28, stronger effect = lower value 0.868 | locus YDR052C, strain DBF4, stronger effect = lower value 0.874 | locus YDR226W, strain ADK1, stronger effect = lower value 0.878 | locus YDR477W, strain SNF1, stronger effect = lower value 0.644 | locus YER123W, strain YCK3, stronger effect = lower value 0.504 | locus YER133W, strain GLC7, stronger effect = lower value 0.607 | locus YFL009W, strain cdc4, stronger effect = lower value 0.845 | locus YFL029C, strain CAK1, stronger effect = lower value 0.814 | locus YFR003C, strain YPI1, stronger effect = lower value 0.869 | locus YFR028C, strain CDC14, stronger effect = lower value 0.871 | locus YGR040W, strain KSS1, stronger effect = lower value 0.658 | locus YGR092W, strain DBF2, stronger effect = lower value 0.326 | locus YHR030C, strain SLT2, stronger effect = lower value 0.279 | locus YHR079C, strain IRE1, stronger effect = lower value 0.362 | locus YIL147C, strain SLN1, stronger effect = lower value 0.866 | locus YJL095W, strain BCK1, stronger effect = lower value 0.396 | locus YJL157C, strain FAR1, stronger effect = lower value 0.699 | locus YJR016C, strain ILV3, stronger effect = lower value 0.85 | locus YJR066W, strain TOR1 (second series), stronger effect = lower value 0.14 | locus YJR066W, strain TOR1, stronger effect = lower value 0.462 | locus YKL193C, strain SDS22, stronger effect = lower value 0.849 | locus YKL203C, strain TOR2, stronger effect = lower value 0.648 | locus YLR113W, strain HOG1, stronger effect = lower value 0.51 | locus YLR403W, strain SFP1, stronger effect = lower value 0.566 | locus YML070W, strain DAK1, stronger effect = lower value 0.676 | locus YMR001C, strain CDC5, stronger effect = lower value 0.85 | locus YMR205C, strain PFK2 (second series), stronger effect = lower value 0.743 | locus YMR277W, strain FCP1, stronger effect = lower value 0.863 | locus YNL006W, strain LST8, stronger effect = lower value 0.87 | locus YNL020C, strain ARK1, stronger effect = lower value 0.71 | locus YNL161W, strain CBK1, stronger effect = lower value 0.87 | locus YNL183C, strain NPR1, stronger effect = lower value 0.516 | locus YNL207W, strain RIO2, stronger effect = lower value 0.818 | locus YNL222W, strain SSU72, stronger effect = lower value 0.864 | locus YOL078W, strain AVO1, stronger effect = lower value 0.847 | locus YOL136C, strain PFK27, stronger effect = lower value 0.651 | locus YOR119C, strain RIO1, stronger effect = lower value 0.61 | locus YOR231W, strain MKK1, stronger effect = lower value 0.447 | locus YOR329C, strain SCD5, stronger effect = lower value 0.847 | locus YPL031C, strain PHO85, stronger effect = lower value 0.495 | locus YPL153C, strain RAD53, stronger effect = lower value 0.512 | locus YPL204W, strain HRR25, stronger effect = lower value 0.486 | locus YPL209C, strain IPL1, stronger effect = lower value 0.85 | locus YPL256C, strain CLN2, stronger effect = lower value 0.438 | locus YPR025C, strain CCL1, stronger effect = lower value 0.863 | strain TSCII, stronger effect = lower value 0.838

Oc1cc2c(cc1O)CN(C(=S)NCCc1ccc(Cl)cc1)CCC2
active: locus YAL013W, strain DEP1, stronger effect = lower value 0.609 | [2] 0.683 | [3] 0.656 | locus YGR229C, strain SMI1, stronger effect = lower value 0.128 | locus YJR075W, strain HOC1, stronger effect = lower value 0.718
inactive: [1] 1.09 | [4] 0.879 | [5] 1 | locus YGR078C, strain PAC10, stronger effect = lower value 0.995 | locus YMR263W, strain SAP30, stronger effect = lower value 0.994 | locus YNL128W, strain TEP1, stronger effect = lower value 0.975 | [6] 1 | [7] 0.98 | [8] 0.997 | locus YNL322C, strain KRE1, stronger effect = lower value 0.992 | [9] 0.897

O=C(O)C1CCNCC1
inactive: [1] 1 | [2] 0.998 | [3] 1 | [4] 0.964 | [5] 0.995 | locus YNL153C, strain GIM3, stronger effect = lower value 1.01 | [6] 0.992 | [7] 0.992 | [8] 0.997 | [9] 1.01 | locus YPL055C, strain LGE1, stronger effect = lower value 1.01
